In PubChem BioAssay (NCATS) one finds Potency and activity change, negative = cytotoxicity data, which are given here for 13 compounds.

Inconclusive results are not listed. Unmarked numbers belong to inactive results. Calls of active or inactive are those of the source. Calls follow the shape of the dose curve; as a rule, active = well fitted cell-killing curve with a large enough effect; inconclusive = small, poorly fitted or top-dose-only effect, or effect the other way; inactive = flat fitted curve, though single readings scatter.

Common to all, as to test: Primary qHTS to identify gynecologic anti-cancer compounds using libraries of approved drugs and bioactive compounds (AID 1345084); also: nearly all actives have a fitted effect of over 55% in size
In one test the test system is C33A. To be noted: Gynecologic cancer cell panel viability, ATPlite luminescence, 48 h; series mostly up to 57.5 µM. A digest of the protocol: (§1)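 Cells, 1,000 per well, plated 16 h, then exposed 48 h at 37 C to compounds. Viability by ATPlite luminescence after 15 min at room temperature.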
The next test concerns CAOV3. Conditions: Gynecologic cancer cell panel viability, ATPlite luminescence, 48 h; series mostly up to 57.5 µM. The procedure, abridged:
as §1

The subject of another test is CASKI. To be noted: Gynecologic cancer cell panel viability, ATPlite luminescence, 48 h; series mostly up to 57.5 µM. The procedure, abridged:
as §1

A further test deals with Es-2. To be noted: Gynecologic cancer cell panel viability, ATPlite luminescence, 48 h; series mostly up to 57.5 µM. The procedure, abridged:
as §1

The subject of another test is HeLa. Conditions: Gynecologic cancer cell panel viability, ATPlite luminescence, 48 h; series mostly up to 57.5 µM. A digest of the protocol: as §1
The next test deals with Hek293T. To be noted: Gynecologic cancer cell panel viability, ATPlite luminescence, 48 h, control line for the selectivity index; series mostly up to 57.5 µM. A digest of the protocol:
as §1

The next test deals with JEG-3. To be noted: Gynecologic cancer cell panel viability, ATPlite luminescence, 48 h; series mostly up to 57.5 µM. A digest of the protocol:
as §1

The next test has as its system OV90. To be noted: Gynecologic cancer cell panel viability, ATPlite luminescence, 48 h; series mostly up to 57.5 µM. A digest of the protocol:
as §1

A further test deals with PA-1. To be noted: Gynecologic cancer cell panel viability, ATPlite luminescence, 48 h; series mostly up to 57.5 µM. A digest of the protocol: as §1
Another test has as its system SKOV3. Conditions: Gynecologic cancer cell panel viability, ATPlite luminescence, 48 h; series mostly up to 57.5 µM. A digest of the protocol: as §1
A further test deals with Tov-21-G. Conditions: Gynecologic cancer cell panel viability, ATPlite luminescence, 48 h; series mostly up to 57.5 µM. The procedure, abridged: as §1
In another test the test system is Tov112D. To be noted: Gynecologic cancer cell panel viability, ATPlite luminescence, 48 h; series mostly up to 57.5 µM. The procedure, abridged:
as §1
% is scaled to controls: 0 for no effect and ±100 for the full control effect; potency is read from the fitted curve at half-maximal effect.

Take `O=c1[nH]ccc2cc(OC3CCNCC3)ccc12`: the Potency entry in the test with C33A, with CAOV3, with CASKI, in the test on Es-2, in the test on HeLa and in the test with Hek293T was “inactive” each time. The Potency result with JEG-3, with OV90, with PA-1, in the test with SKOV3, in the test on Tov-21-G and in the test with Tov112D was “inactive” throughout.
Consider `Cn1ncnc1COc1nn2c(-c3cc(F)ccc3F)nnc2cc1C(C)(C)C`, for which the Potency entry in the test on C33A, in the test on CAOV3, with CASKI, in the test on Es-2, in the test on HeLa and in the test on Hek293T was “inactive” in each case. The Potency entry in the test on JEG-3, in the test on OV90, in the test on PA-1, in the test with SKOV3, with Tov-21-G and in the test with Tov112D was “inactive” each time.
For `C[C@@H]1CC[C@@]2(OC1)O[C@H]1C[C@H]3[C@@H]4CC=C5C[C@@H](O)CC[C@]5(C)[C@H]4CC[C@]3(C)[C@H]1[C@@H]2C`, the Potency result in the test on C33A, with CAOV3, with CASKI, in the test with Es-2, in the test on HeLa and in the test on Hek293T was “inactive” each time. Further, the Potency entry in the test on JEG-3, in the test on OV90, in the test on PA-1, with SKOV3, in the test on Tov-21-G and with Tov112D was “inactive” throughout.
Consider `CC(C)S(=O)(=O)NC[C@H](C)c1ccc(NC(=O)c2cc(F)cc(F)c2)cc1`, for which the Potency entry with C33A, with CAOV3, in the test with CASKI, in the test on Es-2, with HeLa and with Hek293T was “inactive” throughout. In addition, the Potency result in the test with JEG-3, in the test with OV90, in the test with PA-1, in the test on SKOV3, with Tov-21-G and in the test on Tov112D was “inactive” each time.
In the case of `C[C@@H]1O[C@@H](O[C@H]2[C@@H](OC(=O)[C@]34CCC(C)(C)CC3C3=CCC5[C@@]6(C)C[C@H](O)[C@H](O[C@@H]7O[C@H](C(=O)O)[C@@H](O)[C@H](O)[C@H]7O)[C@@](C)(C(=O)O)C6CC[C@@]5(C)[C@]3(C)CC4)OC[C@H](O)[C@@H]2O)[C@H](O)[C@H](O)[C@H]1O[C@@H]1OC[C@@H](O)[C@H](O)[C@H]1O` (stereo partly specified), the activity change, negative = cytotoxicity was 1.85% [at 11.6 µM] with C33A; 24.8% [at 11.6 µM] in the test with CAOV3; 0.336% [at 11.6 µM] with CASKI; -0.221% [at 11.6 µM] in the test on Es-2; -0.61% [at 11.6 µM] in the test on HeLa; -0.464% [at 11.6 µM] in the test on Hek293T. Further, the activity change, negative = cytotoxicity with JEG-3 was 3.02% [at 11.6 µM]; with OV90 it was 7.22% [at 11.6 µM]; in the test with PA-1, -35% [at 11.6 µM]; in the test on SKOV3, 13.5% [at 11.6 µM]; in the test with Tov-21-G, -4.55% [at 11.6 µM]; in the test on Tov112D, -6.05% [at 11.6 µM].
For `C=C[C@H]1C(O[C@@H]2O[C@H](CO)[C@@H](O)[C@H](O)[C@H]2O)OC=C2C(=O)N3CCc4c([nH]c5ccccc45)C3CC21` (stereo partly specified), the Potency entry with C33A, with CAOV3, with CASKI, in the test on Es-2, in the test with HeLa and in the test with Hek293T was “inactive” in each case. For the same compound, the Potency entry in the test on JEG-3, in the test with OV90, in the test on PA-1, in the test with SKOV3, in the test on Tov-21-G and with Tov112D was “inactive” each time.
As to `O=C(CCc1nnc2n(Cc3ccc(Cl)cc3)c(=O)c3ccccc3n12)NCCC1=CCCCC1`, the Potency result in the test with C33A, with CAOV3, with CASKI, in the test on Es-2, in the test on HeLa and in the test with Hek293T was “inactive” in each case. For the same compound, the Potency entry in the test with JEG-3, in the test on OV90, in the test with PA-1, in the test on SKOV3, in the test with Tov-21-G and with Tov112D was “inactive” each time.
Regarding `C=C(C(=O)O)C1CCC2(C)CCC(O)C(=C)C2C1` (stereo unspecified), the Potency result in the test with C33A, in the test on CAOV3, in the test on CASKI, with Es-2, in the test with HeLa and with Hek293T was “inactive” in each case. The Potency result in the test with JEG-3, in the test with OV90, in the test on PA-1, in the test with SKOV3, in the test with Tov-21-G and with Tov112D was “inactive” each time.
As to `CC/C=C\[C@H](O)[C@H](O)C1=C(C)C(=O)[C@]2(O1)C(=O)N[C@@](OC)(C(=O)c1ccccc1)[C@@H]2O`, the Potency result in the test on C33A, in the test with CAOV3, in the test with CASKI, with Es-2, in the test on HeLa and in the test on Hek293T was “inactive” in each case. In addition, the Potency result in the test on JEG-3, with OV90, with PA-1, in the test on SKOV3, with Tov-21-G and with Tov112D was “inactive” each time.
Consider `COC(=O)CC(O)C1OC(c2ccccc2)C(O)C1O` (stereo unspecified), for which the Potency entry with C33A, in the test with CAOV3, in the test on CASKI, in the test with Es-2, in the test on HeLa and in the test on Hek293T was “inactive” throughout. The Potency entry in the test on JEG-3, with OV90, with PA-1, in the test with SKOV3, with Tov-21-G and in the test with Tov112D was “inactive” each time.
For the compound `Cc1cc2c(c(=O)[nH]1)OC(C(O)CC(C)C)O2` (stereo unspecified), the Potency entry in the test with C33A, with CAOV3, in the test with CASKI, with Es-2, with HeLa and with Hek293T was “inactive” in each case. Besides, the Potency entry in the test on JEG-3, with OV90, in the test on PA-1, with SKOV3, with Tov-21-G and in the test with Tov112D was “inactive” in each case.
As to `C[C@@H]1CC[C@]2(C(=O)O[C@@H]3O[C@H](CO)[C@@H](O)[C@H](O)[C@H]3O)CC[C@]3(C)C(=CCC4[C@@]5(C)C[C@@H](O)[C@H](O)[C@@](C)(C(=O)O[C@H]6[C@H](O)C[C@@]7(C)C(CC[C@]8(C)C7CC=C7[C@H]9[C@](C(=O)O[C@@H]%10O[C@H](CO)[C@@H](O)[C@H](O)[C@H]%10O)(CC[C@@H](C)[C@@]9(C)O)CC[C@]78C)[C@@]6(CO)C(=O)O)C5CC[C@]43C)[C@@H]2[C@]1(C)O` (stereo partly specified), the activity change, negative = cytotoxicity in the test with C33A was 2.44% [at 6.55 µM]; in the test with CAOV3, 6.22% [at 6.55 µM]; with CASKI it was 11.5% [at 6.55 µM]; in the test on Es-2 it was -0.958% [at 6.55 µM]; in the test with HeLa, -3.59% [at 6.55 µM]; in the test on Hek293T, 2.04% [at 6.55 µM]. Further, the activity change, negative = cytotoxicity in the test on JEG-3 was -2.9% [at 6.55 µM]; in the test on OV90, -0.495% [at 6.55 µM]; in the test on PA-1, 8.04% [at 6.55 µM]; in the test with SKOV3, 17.7% [at 6.55 µM]; in the test with Tov-21-G, 0.548% [at 6.55 µM]; with Tov112D it was 3.01% [at 6.55 µM].
Regarding `c1cn2cc(-c3ccc4cn[nH]c4c3)nc(Nc3ccc(N4CCOCC4)cc3)c2n1`, the Potency in the test with C33A was 2.24 µM (active); in the test on CAOV3 it was 2 µM (active); with CASKI, 2.82 µM (active); with Es-2 it was 2.51 µM (active); with HeLa it was 2.82 µM (active); in the test with Hek293T, 2.24 µM (active). Further, the Potency with JEG-3 was 2.82 µM (active); with OV90, 1.78 µM (active); with PA-1, 1.78 µM (active); with SKOV3, 2.82 µM (active); in the test on Tov-21-G, 2.24 µM (active); in the test on Tov112D, 2.24 µM (active).
